Results as given in PubChem BioAssay (EPA / NIEHS).
“And” between values parts separate entries of the source, which are not always exact repeats. Identical values can stand only once. Results filed as inconclusive are left out. Some compounds were tested as several samples or in several runs, with calls that do not always agree. The source made the active and inactive calls. The calls were made as follows: active = hit-call score of the fitted dose curve at least 0.9, where 1 is the maximum; inconclusive = response in the unintended direction; inactive = score below 0.9.

These molecules were tested against Retinoic acid receptor RXR-alpha (Homo sapiens) (UniProt P19793) (assay: OT_NURR1_NURR1RXRa_0480: Odyssey Thera (OT) 8-hour HEK293T Protein Complementation Assay for Nurr1/retinoid X receptor (RXR) (AID 2283385)).
Retinoic acid receptor RXR-alpha (Homo sapiens), sequence (P19793 whole entry, looked up, the tested form may be a part): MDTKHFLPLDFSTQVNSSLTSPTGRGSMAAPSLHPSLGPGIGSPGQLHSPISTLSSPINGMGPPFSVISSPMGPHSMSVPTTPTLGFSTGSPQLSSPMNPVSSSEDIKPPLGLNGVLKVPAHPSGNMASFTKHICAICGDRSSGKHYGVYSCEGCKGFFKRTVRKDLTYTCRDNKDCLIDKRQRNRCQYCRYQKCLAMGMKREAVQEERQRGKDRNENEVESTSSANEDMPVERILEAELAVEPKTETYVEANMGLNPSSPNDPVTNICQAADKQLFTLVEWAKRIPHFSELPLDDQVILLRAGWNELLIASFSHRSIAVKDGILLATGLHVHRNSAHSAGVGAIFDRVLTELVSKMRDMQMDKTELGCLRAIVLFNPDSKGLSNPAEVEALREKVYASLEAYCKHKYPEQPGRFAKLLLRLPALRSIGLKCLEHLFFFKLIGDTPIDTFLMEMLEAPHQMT
Protocol: OT_NURR1_NURR1RXRa_0480 is a cell-based assay that uses HEK293T, a human kidney cell line, with measurements taken at 8 hours after chemical dosing in a 384-well plate.OT_NURR1_NURR1RXRa_0480 is one of one assay component(s) measured or calculated from the OT_NURR1_NURR1RXRa_0480 assay. It is designed to make measurements of protein fragment complementation, a form of binding reporter, as detected with fluorescence intensity signals by Protein-fragment Complementation technology.Data from the assay component OT_NURR1_NURR1RXRa_0480 was analyzed into 1 assay endpoint. This assay endpoint, OT_NURR1_NURR1RXRa_0480, was analyzed in the positive analysis fitting direction relative to DMSO as the negative control and baseline of activity. Using a type of binding reporter, measures of receptor for gain-of-signal activity can be used to understand the binding at the pathway-level as they relate to the gene RXRA. Furthermore, this assay endpoint can be referred to as a primary readout, because the performed assay has only produced 1 assay endpoint. To generalize the intended target to other relatable targets, this assay endpoint is annotated to the nuclear receptor intended target family, where the subfamily is non-steroidal.
Protein-fragment complementation assay, or PCA, is a method for the identification and quantification of protein-protein interactions. In the PCA, the proteins of interest ("bait" and "prey") are each covalently linked to fragments of a third protein (e.g. DHFR, which acts as a "reporter"). Interaction between the bait and the prey proteins brings the fragments of the reporter protein in close proximity to allow them to form a functional reporter protein whose activity can be measured.
`O=C(Nc1ccccc1)c1ccccc1I` was tested, and the outcome was “inactive”. For `Nc1ccc([N+](=O)[O-])cc1`, the outcome was “inactive”. `Brc1ccc(Oc2ccccc2)cc1` was tested, and the outcome was “inactive”. For `Clc1ccc(Cl)c(Cl)c1`, the outcome was “inactive”. With `Cc1cccc(N)c1N` the AC50 was 33.9 µM (active) and the outcome was “inactive”. In the case of `CCN(CC)N=O`, the outcome is reported as “inactive”. For `Clc1ccc(C(c2ccc(Cl)cc2)C(Cl)Cl)cc1`, the AC50 was 92.4 µM (active). For `O=P(OCCCl)(OCCCl)OCCCl`, the outcome was “inactive”. `[As]#[In]` was tested, and the outcome was “inactive”. In the case of `Cc1ccc(N)cc1`, the outcome is reported as “inactive”. With `CC(C)(OOC(C)(C)c1ccccc1)c1ccccc1` the AC50 was 77.4 µM (active) and 93.2 µM (active). In the case of `Cc1cc(N=Nc2ccccc2C)ccc1N`, the outcome is reported as “inactive”. With `CCN(CC)CCO` the outcome was “inactive”. In the case of `c1ccc2c(c1)oc1ccccc12`, the outcome is reported as “inactive”. With `c1ccc(C2CO2)cc1` (stereo not given) the outcome was “inactive”. In the case of `Nc1ccc(Oc2ccc(N)cc2)cc1`, the outcome is reported as “inactive”. With `OCCOCCO` the outcome was “inactive”. With `CCC(C)c1ccc(O)cc1` (stereo not given) the outcome was “inactive”. In the case of `CCCCCOC(=O)c1ccccc1C(=O)OCCCCC`, the outcome is reported as “inactive”. With `C[N+](C)(C)CC1CO1` (stereo not given) the outcome was “inactive”. In the case of `C[C@]12C=CC3=C4CCC(=O)C=C4CC[C@H]3[C@@H]1CC[C@@H]2O`, the outcome is reported as “inactive” and the AC50 is reported as 14.3 µM (active). For `CC(C)(O)c1cnn2c(-c3ccc(F)c(-c4c(F)cccc4C#N)c3)cnc2n1`, the AC50 was 84.7 µM (active) and 91.1 µM (active). `CCCCCCCCCCCCCN1CC(C)OC(C)C1` (stereo not given) was tested, and the AC50 was 72.5 µM (active). `N#CC(Br)(Br)C(N)=O` was tested, and the outcome was “inactive”. For `CN(C)C(=O)Nc1ccc(Cl)cc1`, the outcome was “inactive”. With `CCC[CH2][Sn]([Cl])([CH2]CCC)[CH2]CCC` the outcome was “inactive”. With `O=C(O)C1C2CCC(O2)C1C(=O)O` (stereo not given) the outcome was “inactive” and the AC50 was 74.3 µM (active). In the case of `Nc1ccc(Cc2ccc(N)cc2)cc1`, the outcome is reported as “inactive”. `COP(=S)(OC)SCN1C(=O)c2ccccc2C1=O` was tested, and the outcome was “inactive”. With `Clc1ccc(C(c2ccc(Cl)cc2)C(Cl)(Cl)Cl)cc1` the AC50 was 70.1 µM (active). With `Nc1ccc(Cl)cc1N` the AC50 was 39.2 µM (active) and the outcome was “inactive”. In the case of `COC(=O)c1ccccc1N`, the outcome is reported as “inactive”. `c1ccc2c(c1)-c1cccc3cccc-2c13` was tested, and the outcome was “inactive”. In the case of `Cc1ccc(N=C=O)cc1N=C=O`, the outcome is reported as “inactive”. In the case of `CC(C)N(Cc1ccccc1)C(=O)C(C)(C)C`, the outcome is reported as “inactive”. In the case of `c1ccc(NNc2ccccc2)cc1`, the outcome is reported as “inactive”.
